In the library only some 2.1% were active in any assay of this set; here they are far more common.
TDP-43 yeast inh = TDP-43 toxicity inhibition in yeast; hit rate 1.8% among 410,000; Potency, µM (top dose mostly 46.1 µM), inactives show top-dose growth rescue (activation), hits mostly activators; TDP-43 expressing yeast growth rescue, BacTiter-Glo, 24 h; note: % of control where 0% means no effect; nearly all actives have a fitted effect of over 50% in size
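Cell-based yeast growth screen: TDP-43 expression induced in galactose, inoculum OD600=0.02 after raffinose pregrowth to mid-log. Read-out BacTiter-Glo luminescence at 24 hr, 30 deg C; inhibition of toxicity seen as signal increase.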
Abeta yeast res = compounds reversing amyloid beta toxicity in yeast | hit rate 0.063% among 410,000 | yeast expressing A-beta42, growth rescue, OD600, 48 h; response scale: 0% DMSO, 100% iron-clioquinol control | AID 1347071 | Potency, µM (titrated, usually from 46.1 µM), usual class: activators; note: nearly all actives have a fitted effect of over 55% in size
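Growth rescue measured by 600 nm absorbance after 48 h yeast culture at 30 C with compound. Values normalized between DMSO and an equimolar ferric chloride plus clioquinol control.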
FUS yeast rescue = suppressors of FUS proteinopathy in yeast | S. cerevisiae FUS-expressing, growth rescue, OD600, 24 h | Potency, µM (top dose mostly 76.6 µM), actives largely listed as activators | hit rate 0.24% among 390,000;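 note: plate controls were DMSO vehicle for no effect and reference control for full effect; nearly all actives have a fitted effect of over 55% in size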
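Absorbance at 600 nm, taken 24hr after compound addition, measured rescue of FUS-yeast growth at 30C. Induction used 2% galactose with seeding at OD 0.005. Controls: CP55940 from 92uM final, DMSO only.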
aSyn yeast inh = alpha-synuclein toxicity inhibition in yeast; hit rate 0.14% among 370,000; Yeast expressing alpha-synuclein, growth rescue, BacTiter-Glo, 24 h; Potency, µM (titrated, usually from 46.1 µM), without a hit: top-dose growth rescue (activation), actives largely listed as activators; note: % of control where 0% means no effect; nearly all actives have a fitted effect of over 65% in size
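Screening used galactose-induced yeast with toxic alpha-synuclein levels, exposed to compound for 24 hr at 30 deg C. Cell growth, read with BacTiter-Glo luminescence, gave the measured signal.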
* marks the source's active call; other numbers are inactive results; [ ] = remark or other dose. Calls come from the whole dose curve; as a rule, active = well fitted curve in the direction sought with a large enough effect; inconclusive = small, poorly fitted or top-dose-only effect, or another doubt; inactive = no such curve, though single readings can be large; an effect the other way counts as inactive or inconclusive. Potency is the fitted concentration of half-maximal effect.

Screening CCOC(=O)Cc1nc(N2CCN(Cc3cccc4c3OCO4)CC2)c2c(C)c(C(=O)OCC)sc2n1 returned FUS yeast rescue inactive.
`CCN1C(=O)[C@H]2[C@@H](c3ccc(-c4cccc(Cl)c4)cc3)N[C@@](Cc3ccccc3)(C(=O)OC)[C@H]2C1=O` gave TDP-43 yeast inh 3%, Abeta yeast res inactive, FUS yeast rescue 14µM* and aSyn yeast inh 16%.
For COc1nc(NC23CC4CC(CC(C4)C2)C3)nc(OC)n1 the results were TDP-43 yeast inh 14µM*, Abeta yeast res inactive, FUS yeast rescue inactive and aSyn yeast inh 13%.
For Cc1cc(OCCCCN2C(=O)NC(C)(C)C2=O)cc(C)c1Cl the results were TDP-43 yeast inh 18µM*, Abeta yeast res inactive and FUS yeast rescue inactive.
For COc1ccc(-c2nc3c4ccccc4ccn3c2Cc2ccc(C)cc2)cc1OC the results were TDP-43 yeast inh 10µM*, Abeta yeast res inactive, FUS yeast rescue inactive and aSyn yeast inh 22%.
For COc1ccccc1CNc1nc2cc(-c3ccccc3C)sc2c(=O)n1C the results were TDP-43 yeast inh 20µM*, Abeta yeast res inactive, FUS yeast rescue inactive and aSyn yeast inh inconclusive.
O=[N+]([O-])c1cc(C(F)(F)F)ccc1Oc1cccnc1[N+](=O)[O-] was read as TDP-43 yeast inh -7%[0.397 µM], Abeta yeast res inactive, FUS yeast rescue inactive and aSyn yeast inh -2%.
For Cn1c(SCC(=O)NCCN2CCCCC2)nc2cccnc21 the results were FUS yeast rescue inactive.
Cc1cc(S(=O)(=O)Nc2noc3ccccc23)ccc1F was read as TDP-43 yeast inh 11µM*, Abeta yeast res inactive, FUS yeast rescue inactive and aSyn yeast inh -22%.
For COc1ccc(N(CC(=O)Nc2cc(C)on2)S(=O)(=O)c2cc(C)ccc2C)cc1 the results were TDP-43 yeast inh inconclusive, Abeta yeast res inactive, FUS yeast rescue 32µM* and aSyn yeast inh 15%.
For Cc1c(C(C)(C)O)[nH]c2ccc(C(F)(F)F)cc12 the results were TDP-43 yeast inh 35µM*, Abeta yeast res 18µM*, FUS yeast rescue inactive and aSyn yeast inh 5%.
For O=C(CCc1ccccc1)NNC(=O)c1cc(Cl)ccc1O the results were TDP-43 yeast inh -11%[1.82 µM], Abeta yeast res inactive, FUS yeast rescue inactive and aSyn yeast inh 4%.
For Cc1cccc(NC(=O)CCn2nc(-c3ccccc3)c3ccccc3c2=O)c1 the results were TDP-43 yeast inh 20µM*, Abeta yeast res inactive and FUS yeast rescue inconclusive.
For O=C(c1ccoc1)N1CCN(c2cc(-c3ccco3)nc3cc(-c4ccccc4)nn23)CC1 the results were TDP-43 yeast inh 20µM*, Abeta yeast res inactive, FUS yeast rescue inconclusive and aSyn yeast inh -10%.
Screening COc1ccc(-c2nc3c(C)cc(Br)cn3c2Cc2ccccc2)cc1OC returned TDP-43 yeast inh 0%, Abeta yeast res inactive, FUS yeast rescue inactive and aSyn yeast inh 24%.
For Cc1nnc(Sc2nc3ccccc3o2)c2ccccc12 the results were TDP-43 yeast inh 14µM*, Abeta yeast res inactive, FUS yeast rescue inactive and aSyn yeast inh inconclusive.
CN1C(=O)c2cc(NC(=O)Nc3ccccc3F)ccc2OC[C@H]2O[C@@H](CC(=O)NCc3ccc(-c4ccccc4)cc3)CC[C@@H]21 was read as FUS yeast rescue inactive.
Screening c1ccc(C2CCC3(CC2)CCC3NCc2cccs2)cc1 (stereo unspecified) returned FUS yeast rescue inactive.
Screening Cc1cc2c(s1)c1cnn(CC(=O)N3CCOCC3)c(=O)c1n2C returned aSyn yeast inh -2%.
`Clc1ccc(Nc2nc(-c3cccnc3)cs2)cc1` gave TDP-43 yeast inh 19%, Abeta yeast res inactive, FUS yeast rescue inactive and aSyn yeast inh -7%.
`Cn1nccc1C(=O)N1CCN(c2cccc(Cl)c2)CC1` gave TDP-43 yeast inh 22%, Abeta yeast res inactive, FUS yeast rescue inactive and aSyn yeast inh 5%.
COC(=O)[C@]12C[C@H](CC(=O)NCc3ccc(C)o3)C(=O)N(CCc3ccc(OC)c(OC)c3)C1=C[C@H](COCc1ccccc1)O[C@@H]2C was read as FUS yeast rescue inactive.
For CNC(=O)c1cc2c(ccc3ccccc32)o1 the results were TDP-43 yeast inh inconclusive, Abeta yeast res inactive, FUS yeast rescue inactive and aSyn yeast inh 11µM*.
For Cc1cccc(OCCCN2C(=O)C(=O)c3cc(C)ccc32)c1 the results were TDP-43 yeast inh 14µM*, Abeta yeast res inactive, FUS yeast rescue inactive and aSyn yeast inh 0%.
COc1ccccc1CNC(=O)c1cnc(N2CCCC2)nc1C was read as TDP-43 yeast inh inconclusive, Abeta yeast res inactive and FUS yeast rescue inactive.
`O=C(C[N+]1(CCO)CCOCC1)c1cccs1` gave aSyn yeast inh -9%.
For Cc1ccccc1CNC(=O)C1CCC(CNS(=O)(=O)c2cccc3cccnc23)CC1 (stereo unspecified) the results were FUS yeast rescue inactive.
COc1ccc(C2CC(=O)c3cnc(NC(=O)c4ccccc4OC)nc3C2)c(OC)c1 (stereo unspecified) was read as TDP-43 yeast inh 18µM*, Abeta yeast res inactive, FUS yeast rescue inactive and aSyn yeast inh 14%.
O=C(Nc1nc(-c2ccccn2)cs1)c1ccc2c(c1)OCCO2 was read as TDP-43 yeast inh inconclusive, Abeta yeast res 13µM*, FUS yeast rescue inactive and aSyn yeast inh inconclusive.
O=C(N(c1ccccc1)c1ccccc1)N(c1ccccc1)c1ccccc1 was read as TDP-43 yeast inh 6%, Abeta yeast res inactive, FUS yeast rescue inactive and aSyn yeast inh 16%.
`CCOC(=O)c1cn2nc(SCc3ccccc3)nc2nc1C` gave TDP-43 yeast inh 16µM*, Abeta yeast res inactive, FUS yeast rescue inactive and aSyn yeast inh 1%.
`CCn1nc(C(=O)Nc2ccccc2C)c(Cl)c1Cl` gave TDP-43 yeast inh 29%, Abeta yeast res inactive, FUS yeast rescue inactive and aSyn yeast inh -8%.
CCN(CC)CCCNc1sc(S(=O)(=O)c2ccccc2)nc1S(=O)(=O)c1ccc(Cl)cc1 was read as TDP-43 yeast inh 25%, Abeta yeast res inactive and FUS yeast rescue inactive.
Screening COC(=O)CN(Cc1cn(Cc2ccccc2)nn1)S(=O)(=O)c1ccccc1Br returned FUS yeast rescue inactive.
Screening Fc1ccc(C2=CC(c3ccc(Br)o3)n3ncnc3N2)cc1 (stereo unspecified) returned TDP-43 yeast inh 18µM*, Abeta yeast res inactive and aSyn yeast inh -5%.
Screening Cc1ccc(CNC(=O)COC(=O)c2nc(-c3ccccc3)oc2C)cc1 returned TDP-43 yeast inh 35µM*, Abeta yeast res inactive, FUS yeast rescue inactive and aSyn yeast inh 1%.

Screening data: PubChem, National Center for Advancing Translational Sciences (NCATS)
